POLB inh – DNA polymerase beta (human) inhibition; P06746; Pol beta primer extension/strand displacement, fluorescence kinetic; Potency, µM (doses to about 114 µM), inactives show at the top dose activity change, negative = inhibition, most hits filed as inhibitors; 340,000 compounds, 1.3% hits; note: % is set by controls: 0 for no effect and ±100 for the full control effect
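Kinetic readout of DNA synthesis with strand displacement by Pol beta. Compound and 10 nM enzyme sit 15 min at room temperature; 50 nM substrate starts the reaction, read immediately and at 10 min.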
WRN inhibitor – inhibitors of human WRN helicase; 360,000 compounds, 0.46% hits; AID 651768; Q14191; Potency, µM (highest dose often 114 µM), for inactives: at the top dose activity change, negative = inhibition, most hits filed as inhibitors; WRN helicase unwinding, fluorescent forked duplex, kinetic; note: % is set by controls: 0 for no effect and ±100 for the full control effect; nearly all actives have a fitted effect of over 55% in size
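Primary qHTS, 1536-well format. 20 nM WRN + compound, 15 min RT; start with 100 nM forked fluorophore/quencher duplex, 2 mM ATP (final); kinetic read ex 525/em 598 nm.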
Pol kappa inh – inhibitors of human DNA polymerase kappa. AID 588579. purified Pol kappa, fluorescent DNA synthesis assay, 10 min. 400,000 compounds, 0.53% hits. Q9UBT6. Potency, µM (titrated, usually from 107 µM), for inactives: at the highest dose activity, negative = inhibition, hits mostly inhibitors; note: % is set by controls: 0 for no effect and ±100 for the full control effect
Target sequence (Q9UBT6 whole entry, looked up): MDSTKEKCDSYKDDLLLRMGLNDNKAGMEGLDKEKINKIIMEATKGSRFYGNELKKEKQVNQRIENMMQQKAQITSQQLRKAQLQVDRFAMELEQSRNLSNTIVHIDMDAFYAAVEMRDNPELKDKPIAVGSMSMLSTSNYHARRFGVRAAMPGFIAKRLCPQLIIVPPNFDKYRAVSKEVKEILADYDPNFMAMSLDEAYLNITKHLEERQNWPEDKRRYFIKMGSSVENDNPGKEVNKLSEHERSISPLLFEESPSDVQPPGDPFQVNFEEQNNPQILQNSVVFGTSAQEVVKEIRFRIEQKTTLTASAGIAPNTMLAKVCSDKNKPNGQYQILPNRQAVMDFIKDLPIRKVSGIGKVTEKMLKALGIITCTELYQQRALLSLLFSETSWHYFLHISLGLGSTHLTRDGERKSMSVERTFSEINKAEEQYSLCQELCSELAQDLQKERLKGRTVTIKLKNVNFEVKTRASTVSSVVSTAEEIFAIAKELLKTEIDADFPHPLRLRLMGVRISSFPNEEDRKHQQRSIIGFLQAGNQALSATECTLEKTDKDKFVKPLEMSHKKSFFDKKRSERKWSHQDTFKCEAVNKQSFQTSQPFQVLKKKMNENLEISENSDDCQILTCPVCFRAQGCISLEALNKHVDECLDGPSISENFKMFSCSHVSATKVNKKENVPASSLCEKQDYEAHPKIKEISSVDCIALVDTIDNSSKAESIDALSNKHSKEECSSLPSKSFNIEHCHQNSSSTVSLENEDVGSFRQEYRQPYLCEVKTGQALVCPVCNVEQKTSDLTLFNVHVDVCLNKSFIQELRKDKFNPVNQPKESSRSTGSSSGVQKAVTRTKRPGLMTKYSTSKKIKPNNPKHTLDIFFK
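Enzyme at 10 nM met test compounds for 15 min at room temperature. Substrate addition (50 nM final) began the reaction, which was monitored by fluorescence at 0 and 10 min.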
Pol iota inh – DNA polymerase iota (human) inhibition; Q9UNA4; Pol iota fluorescent replication assay, 10 min; Potency, µM (series often up to 115 µM), for the others: at the top dose activity, negative = inhibition, usual class: inhibitors; 390,000 compounds, 1% hits; AID 588590
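Fluorescent replication assay read twice, at 0 min and 10 min after adding 50 nM (final) substrate. Enzyme (10 nM) and compounds were first incubated 15 min at room temperature; enzyme-free buffer wells were negative controls.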
POLH inh – DNA polymerase eta (human) inhibition | Q9Y253 | recombinant Pol eta, fluorescent DNA replication assay | Potency, µM (titrated, usually from 114 µM), for inactives: top-dose activity change, negative = inhibition, hits mostly inhibitors | 390,000 compounds, 1.2% hits; note: % is set by controls: 0 for no effect and ±100 for the full control effect
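Pol eta at 10 nM preincubated with compounds 15 min at room temperature; reaction started with fluorescent substrate (50 nM final) and read kinetically at 0 and 10 min.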
FEN1 inhibitor – blocks human flap endonuclease 1 | P39748 | Recombinant FEN1 flap cleavage, fluorescence, 15 min | Potency, µM (top dose mostly 114 µM), for inactives: top-dose activity change, negative = inhibition, actives largely listed as inhibitors | 390,000 compounds, 0.35% hits | AID 588795; note: % is set by controls: 0 for no effect and ±100 for the full control effect; nearly all actives have a fitted effect of over 65% in size
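FEN1 at 10 nM, compound pretreatment for 15 min (room temperature), 50 nM final substrate to initiate; endpoint reads at 0 and 15 min; DMSO-only plates used as vehicle background.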
Active calls of the source: *; ? = inconclusive; . = no result given; ! = not confirmed by another sample; [ ] = another dose, or the depositor's remark. Most compounds without a hit are left out; they make up all but 2.4% or so of the library. Calls come from the whole dose curve; as a rule, active = well fitted curve in the direction sought with a large enough effect; inconclusive = small, poorly fitted or top-dose-only effect, or another doubt; inactive = no such curve, though single readings can be large; an effect the other way counts as inactive or inconclusive. Potency is the fitted concentration of half-maximal effect.

SMILES	POLB inh	WRN inhibitor	Pol kappa inh	Pol iota inh	POLH inh	FEN1 inhibitor
CCc1ccc(OCC(=O)N(Cc2ccc(C)o2)C2CCS(=O)(=O)C2)cc1 (configuration not stated)	20%	.	11%	12%	.	-1%
Cc1ccc(-c2ccc3c(c2)O[C@H](CN(C)C(=O)Nc2ccc(C(F)(F)F)cc2)[C@H](C)CN([C@H](C)CO)S3(=O)=O)cc1	.	-13%	.	.	.	.
O=C(O)C1CN(CCCP(=O)(O)O)CCN1 (configuration not stated)	5%[57.1 µM]	.	-20%[60.1 µM]	-1%[58.9 µM]	3%[57.1 µM]	.
Cc1occc1C(=O)NCc1ccco1	32µM*	-14%	-30%	?	?	3%
CCc1ccc(Nc2cc(C(=O)NCCCN(C)c3ccccc3)c3ccccc3n2)cc1	-2%	.	-12%[60.1 µM]	-8%	-2%	-10%
O=C(COC(=O)c1ccc(S(=O)(=O)NCc2ccco2)cc1)NCc1ccccc1	.	-9%	?	?	-14%	0%
CN1CCC(N(C)C(=O)/C=C/c2cn(-c3ccccc3)nc2-c2cccs2)CC1	2%	5%	-8%	49%	-4%	-19%
O=C(NNC(=O)c1ccc(NC(=O)c2ccccc2)cc1)c1ccccc1	79µM*	-15%	-9%	?	-9%	0%
COC(=O)CCC(=O)OC1(C)C(=O)C=C2C=C(C3CC3)N(CCCOC(C)C)C=C2C1=O (configuration not stated)	22%	-3%[57.1 µM]	-33%	?	89µM*	0%
[O-][n+]1onc2c1CCC(=N/O)/C2=N\Nc1ccccc1	40µM*	.	.	.	.	.
Cc1ccc(OCCCCn2nnc3sc4c(c3c2=O)CCC(C)C4)cc1 (configuration not stated)	25µM*	.	-24%	-25%	.	1%
CS[C@@H]1SC[C@H]2C(=O)N(C)C(C(C)C)C(=O)OC[C@@H](NC(=O)c3cnc4ccccc4n3)C(=O)N[C@@H](C)C(=O)N(C)[C@H]1C(=O)N(C)C(C(C)C)C(=O)OC[C@@H](NC(=O)c1cnc3ccccc3n1)C(=O)N[C@@H](C)C(=O)N2C (some centres not stated)	.	.	21µM*	.	.	.
CCOC(=O)c1ccc(N2C(=O)c3[nH]nc(-c4ccc(OCC)cc4)c3C2c2cccs2)cc1 (configuration not stated)	11%	.	-10%	53%	-3%	-11%
C=CCN1C=C2C(=O)C(C)(OC(=O)CCC(=O)OC)C(=O)C=C2C=C1C1CC1 (configuration not stated)	-15%	-2%	-5%	85%	-4%	5%
Cn1cc(-c2cc3n(n2)CCC(=O)N3CCCC(=O)Nc2ccc(Cl)cc2)c2ccccc21	?	.	3%[60.1 µM]	89µM*	-11%	9%
Cc1ccc(NC(=O)CN(C)C(=O)CCC(=O)c2cccs2)cc1	18µM*	-18%[57.1 µM]	-6%	?	?	-1%
COc1cc(C(=O)NC(=S)NCc2ccncc2)cc(OC)c1OC	.	0%	.	.	-6%	.
O=C(O)CCN1C(=O)/C(=C\c2ccncc2)SC1=S	1%	7%	8%	46%	2%	-2%
Cc1ccccc1NC(=O)Cn1c(=O)n(Cc2ccc3c(c2)OCO3)c(=O)c2ccc(C(=O)NC3CCCCC3)cc21	?	.	-1%	6%	-12%	-5%
CNC[C@H](O)c1cccc(O)c1	10%	.	-9%[60.1 µM]	12%	-5%	4%
COc1ccc2c(c1)C(c1ccccc1C)CC(=O)O2 (configuration not stated)	.	.	-23%	.	.	.
O=C(CCl)c1ccc2[nH]c(=O)oc2c1	-21%	-12%[11.6 µM]	-23%	?	45µM*	1%
COc1cc(CCC(N)c2cccc(O)c2)cc(OC)c1OC (configuration not stated)	.	2%	-10%	5%	-4%	3%
COc1cc(C2c3c(oc4ccccc4c3=O)C(=O)N2c2nccs2)ccc1O (configuration not stated)	-22%	-18%[11.6 µM]	-6%	3%	79µM*	-17%
Cc1ccc(N=Nc2c(N)[nH]n3c(=O)cc(-c4ccccc4)nc23)cc1	6%	-23%	-12%	10%	-11%	-15%
SMILES	POLB inh	WRN inhibitor	Pol kappa inh	Pol iota inh	POLH inh	FEN1 inhibitor
COc1ccc(Nc2cc(C)nc3ccc(OC)cc23)cc1	22µM*	-27%	-22%	?	-12%	?
Clc1nc(Oc2ccccc2)nc(-c2cn(-c3ccccc3)c3ccccc23)n1	-29%	-11%	12%	1%	-12%	-23%
CS/C(=N\S(=O)(=O)c1cccs1)NC(=O)CSc1nc2ccccc2s1	?	?	-26%	?	50µM*	?
CN(C)c1ccc(-c2nc(-c3ccco3)no2)cc1[N+](=O)[O-]	1%	.	-18%	12%	-7%	16%
O=C(CSc1ncccn1)NC(=O)NCc1ccco1	?	4%[11.6 µM]	-14%	79µM*	-11%	2%
CCCCCOc1ccccc1CN1C(=O)C(=O)c2cc(C)ccc21	11%	.	-10%	?	-29%	-3%
O=C(CSc1nnc(-c2ccc(OC(F)F)cc2)o1)NC(=O)NCc1ccco1	45µM*	-11%[11.6 µM]	-29%	79µM*	?	6%
C=CCN1C(=O)/C(=C/c2ccc(-c3ccc(F)cc3)o2)SC1=S	10µM*	-3%	0%	13%	-11%	-4%
CC(C)c1ccc(/C=N/NC(=O)c2cc(-c3cccc([N+](=O)[O-])c3)n[nH]2)cc1	22µM*	-28%	-18%	?	?	5%
CC(C)N1CCc2c(sc(NC(=O)c3nc4ccccc4s3)c2C(N)=O)C1	1%	10%	-8%	251%	-7%	-12%
CCCCOC(=O)C1=C(C)NC(=O)NC1c1ccc([N+](=O)[O-])s1 (configuration not stated)	0%	-17%	?	89µM*	-27%	-14%
CC(=O)c1ccc(NC(=O)Cn2c(=O)nc(-c3ccccc3)c3ccccc32)cc1	-18%	.	-9%[60.1 µM]	71µM*	-10%	11%
COc1cc(OC)c(/C=C/c2cc(/C=C/c3c(OC)cc(OC)cc3OC)[n+](C)c3ccccc23)c(OC)c1	.	.	-10%	-18%	.	14µM*
COc1ccc(/C=N/NC(=O)c2ccc(Br)cc2)cc1Cn1cc(Cl)cn1	?	?	-11%	50µM*	?	-3%
O=C(O)c1ccc(N/N=C/c2cc3cc4c(cc3nc2Cl)OCCO4)cc1	-12%	-25%	-28%	?	45µM*	?
COCCn1c(=O)c(-c2ccc(Cl)cc2)nc2cnc(Nc3ccccc3)nc21	.	.	0%[60.1 µM]	.	.	.
COCCNC(=O)CSc1nc(-c2ccc(C)cc2)nc2c1c(=O)n(C)c(=O)n2C	26%	.	-1%[60.1 µM]	0%	.	-10%
N#C/C(=C(/O)COC(=O)c1ccc(Cl)c(S(=O)(=O)N2CCOCC2)c1)c1nc2ccccc2[nH]1	4%	8%	4%	67%	-13%	-1%
C#CCOCCOCCOCCNc1nc(N2CCN(C(=O)Cn3cc(CCO)nn3)CC2)nc(N2CCN(C(=O)Cn3cc(CCCCN)nn3)CC2)n1	.	-3%	-11%	8%	-13%	-4%
CCOc1cc(C(=O)OCC(=O)NCc2ccco2)cc(OCC)c1OCC	18µM*	-13%[57.1 µM]	?	?	?	-17%

From PubChem BioAssay
